Experimental findings from PubChem BioAssay (NCATS) are described below.

For assay [1], the target named is Lysosomal acid glucosylceramidase (Homo sapiens) (UniProt P04062). Nature of the assay: Glucocerebrosidase-p2 (AID 348; in the data active = potency below about 10 µM; note: potency is the fitted concentration of half-maximal effect). To be noted: purified GBA, blue fluorogenic substrate, 40 min. A digest of the protocol: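 Compounds titrated from 0.6 nM upwards against 0.2 nM enzyme in pH 5.9 citric acid/KH2PO4, taurocholate, tween-20; blue fluorogenic substrate 80 uM, 40 min room temperature, stopped and read Ex 365/Em 440 for AC50.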
Chain of Lysosomal acid glucosylceramidase (Homo sapiens) (P04062 whole entry, looked up): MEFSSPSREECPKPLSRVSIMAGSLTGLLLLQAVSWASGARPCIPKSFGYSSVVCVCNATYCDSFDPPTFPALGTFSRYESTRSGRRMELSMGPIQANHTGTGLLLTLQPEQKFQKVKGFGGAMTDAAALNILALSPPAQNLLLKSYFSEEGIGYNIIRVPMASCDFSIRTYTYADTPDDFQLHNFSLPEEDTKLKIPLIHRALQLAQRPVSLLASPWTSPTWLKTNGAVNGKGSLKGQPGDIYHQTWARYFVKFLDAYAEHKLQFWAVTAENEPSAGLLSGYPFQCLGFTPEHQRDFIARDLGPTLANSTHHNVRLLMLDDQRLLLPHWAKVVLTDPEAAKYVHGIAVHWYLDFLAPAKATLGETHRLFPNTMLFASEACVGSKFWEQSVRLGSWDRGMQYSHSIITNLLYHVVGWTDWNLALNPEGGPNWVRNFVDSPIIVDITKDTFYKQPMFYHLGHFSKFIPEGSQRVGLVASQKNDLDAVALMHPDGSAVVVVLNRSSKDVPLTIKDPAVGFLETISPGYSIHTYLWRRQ

Assay [2] in a line: AP1 Signaling Pathway (AID 357; active = well fitted curve in either direction with a large enough effect, not every such curve was filed as active;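 note: ME-180 reporter cells stimulated with EGF at its EC50 level; % is set by controls: 0 for no effect and ±100 for the full control effect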). To be noted: ME-180 AP-1-bla reporter, EGF-induced, beta-lactamase ratio, 5 h; at 7.69 µM (top of the series) unless noted. The essentials:
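Modulation of EGF-driven AP-1 transcription was assessed with a beta-lactamase reporter in ME-180 cells. Compound and EC50 EGF were co-incubated 5 hours at 37 °C before 2.5-hour CCF4 loading at room temperature and dual-emission reading.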

Assay [3] concerns the target Cytochrome P450 1A2 (Homo sapiens) (UniProt P05177). Description: p450-cyp1a2 (AID 410; calls by dose curve; note: potency is the fitted concentration of half-maximal effect). To be noted: recombinant CYP1A2, luciferin-ME demethylation, luminescence; series mostly up to 57 µM. A digest of the protocol: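 20nM CYP1A2 with 100uM Luciferin-ME (at Km) in 100mM KPO4; compound preincubated 10 min, NADPH regeneration added, 60 min at room temperature. Luciferin quantified by luminescence after detection reagent; normalized to 57 uM furafylline.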

Assay [4] in a line: NFAT Signaling Pathway (AID 444; active = well fitted curve in either direction with a large enough effect, not every such curve was filed as active;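 note: carbachol stimulus at about its EC50 of 1 µM final; % is set by controls: 0 for no effect and ±100 for the full control effect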). The conditions noted are these: Jurkat NFAT-bla M1, carbachol, beta-lactamase ratio, 5 h; at 7.69 µM (top of the series) unless noted. The essentials: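 Read-out: CCF4 FRET ratio (460 nm/530 nm) after 1 h RT dye loading, used for %activity and AC50 from titration series. Cells: Jurkat NFAT-β-lactamase/M1 line, treated with compound plus 1 uM carbachol for 5 h, 37 °C.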

Assay [5] can be described thus: Stat Signaling Pathway (AID 446; active = well fitted curve in either direction with a large enough effect, not every such curve was filed as active;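 note: ME-180 cervical cancer cells given 40 pM IL-6 alongside compound; SIE-controlled beta-lactamase reporter measured as 460/530 nm FRET emission ratio; % is set by controls: 0 for no effect and ±100 for the full control effect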). To be noted: ME-180 SIE beta-lactamase reporter, IL-6 stimulated, 5 h; at 7.69 µM (top of the series) unless noted. The essentials:
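ME-180 cells carrying a SIE-driven beta-lactamase reporter are stimulated with 40 pM IL-6 for 5 h at 37C in the presence of compound. The 460/530 nm FRET substrate ratio is read after 2.5 h at RT. Data are normalised to 300 pM IL-6 and to 125 nM JAK inhibitor controls.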

Assay [6] concerns the target Glucocorticoid receptor (Homo sapiens) (UniProt P04150). Nature of the assay: GR-GFP Redistribution (AID 450;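 active = compounds whose dose series gives a full or clear partial fitted curve of increased nuclear translocation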; note: potency is the fitted concentration of half-maximal effect). The conditions noted are these: U2OS GR-GFP nuclear translocation, laser cytometry, 2 h.
Assay [7] shares this target. Description: GR-EFC Redistribution (AID 451; calls by dose curve; note: potency is the fitted concentration of half-maximal effect). The conditions noted are these: CHO-K1 GR-EFC translocation, beta-gal luminescence, 2 h. The essentials:
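Translocation of GR-ED fusion to nuclear EA restores b-gal, read by luminescence after 1 h room-temperature detection. Engineered CHO-K1 biosensor cells, 1,000/well, exposed 2 h at 37 C to titrations up to 46 uM final.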

Assay [8] addresses Mitogen-activated protein kinase 10 (Mus musculus) (UniProt Q61831). Nature of the assay: JNK3 AlphaScreen Assay (AID 530; active = well fitted curve in either direction with a large enough effect, not every such curve was filed as active;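 note: kinase came from lysate of stimulated human HepG2 cells; signal reports phosphorylation of biotinylated GST-cJun 1-79 at Ser73 with 10 µM ATP; % is set by controls: 0 for no effect and ±100 for the full control effect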). To be noted: JNK3 lysate, c-Jun phosphorylation; series mostly up to 57.1 µM. The essentials: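 Compound titrations were preincubated 15 minutes at room temperature with substrate, antibody and pre-activated JNK3-containing HepG2 lysate. Reactions were started with 10 uM ATP and stopped with EDTA-containing bead buffer for AlphaScreen detection.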
(In general: Bead proximity is the source of the signal in Alpha formats.)

For assay [9], the target named is Cytochrome P450 3A4 (Homo sapiens) (UniProt P08684). Description: qHTS Assay for Inhibitors and Substrates of Cytochrome P450 3A4 (AID 884). Note: potency is the fitted concentration of half-maximal effect; nearly all actives have a fitted effect of over 50% in size. To be noted: recombinant CYP3A4, Luciferin-PPXE luminescence; series mostly up to 57.1 µM. A digest of the protocol:
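20 nM human CYP3A4 with 25 uM Luciferin-PPXE (at KM) in 200 mM KPO4, preincubated 10 min with compound; NADPH regeneration started a 60 min RT reaction. Luciferin detected by luminescence, normalized to 57 uM ketoconazole as full inhibition.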

The target is the same in assay [10]. Description: qHTS Assay for Activators of Cytochrome P450 3A4 (AID 885). Note: nearly all actives have a fitted effect of over 65% in size. To be noted: recombinant CYP3A4, Luciferin-PPXE luminescence, 60 min; series mostly up to 57.1 µM. A digest of the protocol: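 Human CYP3A4 (20 nM) with Luciferin-PPXE at 25 uM (its KM) in 200 mM KPO4; 10 min compound preincubation, then NADPH regeneration and 60 min reaction at RT. Luciferin read by luminescence; normalized to 57 uM ketoconazole full inhibition.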
On the technique in general: Quantitative high-throughput screening tests each substance at several concentrations.

For assay [11], the target named is Ubiquitin carboxyl-terminal hydrolase 1 (Homo sapiens) (UniProt O94782). Nature of the assay: Inhibitors of USP1/UAF1: Pilot qHTS (AID 504865).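 Note: rhodamine fluorescence freed from ubiquitin-rhodamine substrate followed over time; top concentration of the series differs between compounds; % is set by controls: 0 for no effect and ±100 for the full control effect; nearly all actives have a fitted effect of over 35% in size.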 To be noted: purified USP1/UAF1, Ub-rhodamine cleavage fluorescence; series mostly up to 54.9 µM. The essentials:
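In 50mM HEPES pH 7.8 containing 0.5mM EDTA, 1mM TCEP, 0.1 mg/ml BSA and 0.01% Tween-20, 1nM USP1/UAF1 is exposed to compound for 15 min, then Ub-Rho (150nM final) is added and fluorescence is read over time.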

The nature of assay [12]: Primary qHTS for small molecule stabilizers of the endoplasmic reticulum resident proteome: Secreted ER Calcium Modulated Protein (SERCaMP) assay (AID 1508630). Note: % is set by controls: 0 for no effect and ±100 for the full control effect. To be noted: SH-SY5Y GLuc-SERCaMP (Gaussia luciferase released on ER calcium loss) secretion, thapsigargin, luminescence; series mostly up to 38.4 µM. A digest of the protocol: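 GLuc-SERCaMP-expressing SH-SY5Y cells, pretreated 16 h with compound, are challenged with thapsigargin to empty ER calcium stores; after 4 h, coelenterazine is added directly to the medium and luminescence is imaged.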

Assay [13] addresses 3',5'-cyclic-AMP phosphodiesterase 4B (Homo sapiens) (UniProt Q07343). Description: qHTS Assay for Inhibitors of PDE-IV (AID 607; active = well fitted activation curve with a large enough effect in the main read-out, with a control signal flat, not every such curve was filed as active; note: % of control where 0% means no effect). To be noted: HEK293 ACTOne CNG channel cells, membrane potential fluorescence; series mostly up to 22.9 µM. A digest of the protocol:
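HEK293 ACTOne cells with CNG channel (1000/well), endogenous PDE4; membrane potential dye, compounds up to 22.9 uM final. Fluorescence Ex 535/Em 590; RO 20-1724 (100 uM final) as reference.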

Assay [14] is described as follows: Confirmation and Secondary Assay for Modulators of Hemoglobin Beta Chain Splicing at IVS2 705 locus (AID 930).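 Note: HeLa cells stably expressing the EGFP-705 splicing reporter; % of control where 0% means no effect.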 To be noted: HeLa EGFP-705 splicing reporter, GFP fluorescence, 48 h; series mostly up to 38.3 µM. A digest of the protocol: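 Splice-correction reporter: EGFP cDNA split by beta-globin intron 2 bearing the 705 mutation, stably in HeLa. Compound incubation 2 days, 37C; fluorescent objects 5-250 µm summed per well.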

Assay [15] can be described thus: qHTS Assay for Identification of Small Molecule Agonists for Hypoxia Response Element Signaling Pathway (AID 914; active = well fitted activation curve with a large enough effect in the signal ratio, with a control signal flat, not every such curve was filed as active; the % refers to the signal ratio; note: potency is the fitted concentration of half-maximal effect; for activation: % of control where 0% means no effect). The conditions noted are these: ME-180 (cervical carcinoma) HRE-bla reporter, beta-lactamase ratio, CoCl2, 17 h; activation: active compounds read high. A digest of the protocol:
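Cells were plated overnight, pin-dosed with compound in a titration series, co-stimulated with EC50 CoCl2 and incubated 17 hours at 37 degrees Celsius. CCF4 substrate was then loaded, and AC50 values came from the 460nm/530nm ratio.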

Assay [16] addresses Dual specificity protein kinase CLK4 (Homo sapiens) (UniProt Q9HAZ1). Description: qHTS Assay for Inhibitors of CDC-like Kinase 4 (ADP-FP Assay) (AID 1795).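 Note: recombinant human CLK4 phosphorylating RS repeat peptide at 1 µM ATP; % is set by controls: 0 for no effect and ±100 for the full control effect; nearly all actives have a fitted effect of over 60% in size.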 To be noted: Transcreener ADP fluorescence polarization; series mostly up to 50 µM. The essentials: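 Clk4 6.25 nM; RS peptide 100 uM; ATP 1 uM; 25 mM Tris pH 7.5, 10 mM MgCl2; 1 h reaction. ADP detected via antibody/orange tracer FP displacement; TG003 positive control.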

The structures appear in SMILES notation. Values without a mark were called inactive. Records with an inconclusive call do not appear. Activity calls are given as the source filed them. Unless noted, calls come from the whole dose curve; as a rule, active = well fitted curve in the direction sought with a large enough effect; inconclusive = small, poorly fitted or top-dose-only effect, or another doubt; inactive = no such curve, though single readings can be large; an effect the other way counts as inactive or inconclusive.

Chain of Ubiquitin carboxyl-terminal hydrolase 1 (Homo sapiens) (O94782 whole entry, looked up): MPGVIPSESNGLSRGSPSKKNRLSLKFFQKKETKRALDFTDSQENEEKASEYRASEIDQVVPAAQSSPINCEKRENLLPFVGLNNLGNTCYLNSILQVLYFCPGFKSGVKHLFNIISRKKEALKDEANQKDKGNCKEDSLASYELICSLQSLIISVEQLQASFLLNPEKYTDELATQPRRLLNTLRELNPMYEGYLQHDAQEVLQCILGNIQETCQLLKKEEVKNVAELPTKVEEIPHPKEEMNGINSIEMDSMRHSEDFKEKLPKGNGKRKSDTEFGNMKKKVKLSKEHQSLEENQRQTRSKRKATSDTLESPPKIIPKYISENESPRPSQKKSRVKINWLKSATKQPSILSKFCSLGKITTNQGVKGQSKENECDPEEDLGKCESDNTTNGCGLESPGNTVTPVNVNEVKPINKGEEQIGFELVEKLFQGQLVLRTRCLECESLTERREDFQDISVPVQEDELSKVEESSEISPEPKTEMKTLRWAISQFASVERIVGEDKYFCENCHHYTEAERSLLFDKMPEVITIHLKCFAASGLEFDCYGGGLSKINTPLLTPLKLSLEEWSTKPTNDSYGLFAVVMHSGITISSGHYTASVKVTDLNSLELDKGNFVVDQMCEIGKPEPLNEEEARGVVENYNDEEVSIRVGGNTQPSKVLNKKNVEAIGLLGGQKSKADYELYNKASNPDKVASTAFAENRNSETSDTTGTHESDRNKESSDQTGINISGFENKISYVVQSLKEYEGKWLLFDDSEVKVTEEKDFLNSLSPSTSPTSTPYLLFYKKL
Chain of 3',5'-cyclic-AMP phosphodiesterase 4B (Homo sapiens) (Q07343 whole entry, looked up): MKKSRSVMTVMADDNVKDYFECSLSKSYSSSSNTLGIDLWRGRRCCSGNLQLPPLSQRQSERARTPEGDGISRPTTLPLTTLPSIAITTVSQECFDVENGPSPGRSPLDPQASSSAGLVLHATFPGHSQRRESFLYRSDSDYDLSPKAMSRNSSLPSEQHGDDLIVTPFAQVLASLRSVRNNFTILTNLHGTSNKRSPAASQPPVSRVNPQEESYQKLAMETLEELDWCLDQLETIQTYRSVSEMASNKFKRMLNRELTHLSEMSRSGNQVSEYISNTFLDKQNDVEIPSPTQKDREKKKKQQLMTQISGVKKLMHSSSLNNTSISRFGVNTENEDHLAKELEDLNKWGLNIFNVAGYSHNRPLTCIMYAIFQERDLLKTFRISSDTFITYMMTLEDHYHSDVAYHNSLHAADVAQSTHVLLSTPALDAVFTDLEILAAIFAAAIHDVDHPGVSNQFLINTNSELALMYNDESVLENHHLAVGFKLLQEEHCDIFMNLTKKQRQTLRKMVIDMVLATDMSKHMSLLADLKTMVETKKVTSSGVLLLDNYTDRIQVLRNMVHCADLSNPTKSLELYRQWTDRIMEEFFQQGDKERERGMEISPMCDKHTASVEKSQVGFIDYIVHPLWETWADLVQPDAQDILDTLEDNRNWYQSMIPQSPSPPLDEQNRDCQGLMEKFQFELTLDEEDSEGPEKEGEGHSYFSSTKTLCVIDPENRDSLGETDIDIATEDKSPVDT
Chain of Cytochrome P450 1A2 (Homo sapiens) (P05177 whole entry, looked up): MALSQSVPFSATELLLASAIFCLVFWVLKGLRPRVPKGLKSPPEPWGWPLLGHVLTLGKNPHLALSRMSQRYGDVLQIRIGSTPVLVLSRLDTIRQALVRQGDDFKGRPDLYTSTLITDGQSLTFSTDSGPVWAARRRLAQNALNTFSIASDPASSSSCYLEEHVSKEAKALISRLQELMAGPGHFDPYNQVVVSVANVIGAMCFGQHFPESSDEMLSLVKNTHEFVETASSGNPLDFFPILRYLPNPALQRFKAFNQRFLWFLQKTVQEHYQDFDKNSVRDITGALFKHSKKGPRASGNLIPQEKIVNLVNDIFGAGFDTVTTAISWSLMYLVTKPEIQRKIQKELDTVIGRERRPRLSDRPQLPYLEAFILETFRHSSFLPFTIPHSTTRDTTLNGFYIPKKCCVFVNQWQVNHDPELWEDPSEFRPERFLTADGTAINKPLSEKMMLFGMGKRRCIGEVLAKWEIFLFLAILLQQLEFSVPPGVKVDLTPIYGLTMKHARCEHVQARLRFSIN
Chain of Glucocorticoid receptor (Homo sapiens) (P04150 whole entry, looked up): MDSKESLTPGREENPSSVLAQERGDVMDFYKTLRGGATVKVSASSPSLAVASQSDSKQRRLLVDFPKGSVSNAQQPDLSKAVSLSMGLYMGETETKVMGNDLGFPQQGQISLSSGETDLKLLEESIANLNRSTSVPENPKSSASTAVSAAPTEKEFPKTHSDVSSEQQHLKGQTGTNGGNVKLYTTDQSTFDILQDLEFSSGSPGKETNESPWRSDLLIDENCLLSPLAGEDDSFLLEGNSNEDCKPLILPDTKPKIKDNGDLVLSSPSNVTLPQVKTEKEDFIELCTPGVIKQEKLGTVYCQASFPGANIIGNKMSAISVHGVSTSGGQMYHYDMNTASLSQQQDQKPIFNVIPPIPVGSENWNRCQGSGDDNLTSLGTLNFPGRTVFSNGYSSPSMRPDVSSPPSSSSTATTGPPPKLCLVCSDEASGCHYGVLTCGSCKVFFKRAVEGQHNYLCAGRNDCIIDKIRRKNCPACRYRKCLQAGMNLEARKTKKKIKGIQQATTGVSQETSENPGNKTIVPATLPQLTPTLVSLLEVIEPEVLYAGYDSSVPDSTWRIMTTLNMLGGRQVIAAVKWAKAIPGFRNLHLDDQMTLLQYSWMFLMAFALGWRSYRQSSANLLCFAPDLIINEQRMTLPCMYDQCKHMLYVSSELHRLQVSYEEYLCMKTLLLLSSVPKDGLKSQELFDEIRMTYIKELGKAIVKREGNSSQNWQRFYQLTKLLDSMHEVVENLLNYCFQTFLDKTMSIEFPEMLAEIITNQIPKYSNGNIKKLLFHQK
Chain of Cytochrome P450 3A4 (Homo sapiens) (P08684 whole entry, looked up): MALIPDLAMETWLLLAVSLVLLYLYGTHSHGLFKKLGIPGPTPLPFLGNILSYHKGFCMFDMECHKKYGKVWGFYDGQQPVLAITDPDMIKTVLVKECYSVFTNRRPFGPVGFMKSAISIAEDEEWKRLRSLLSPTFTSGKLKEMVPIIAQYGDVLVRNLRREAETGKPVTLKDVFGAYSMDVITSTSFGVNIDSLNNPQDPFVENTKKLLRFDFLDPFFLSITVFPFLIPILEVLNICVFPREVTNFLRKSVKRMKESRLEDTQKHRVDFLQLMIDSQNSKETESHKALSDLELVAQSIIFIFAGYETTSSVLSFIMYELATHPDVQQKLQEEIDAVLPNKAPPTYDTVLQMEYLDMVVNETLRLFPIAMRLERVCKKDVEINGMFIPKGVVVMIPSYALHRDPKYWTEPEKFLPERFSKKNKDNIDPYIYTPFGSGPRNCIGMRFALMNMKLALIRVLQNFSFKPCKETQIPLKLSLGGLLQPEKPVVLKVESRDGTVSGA
Chain of Dual specificity protein kinase CLK4 (Homo sapiens) (Q9HAZ1 whole entry, looked up): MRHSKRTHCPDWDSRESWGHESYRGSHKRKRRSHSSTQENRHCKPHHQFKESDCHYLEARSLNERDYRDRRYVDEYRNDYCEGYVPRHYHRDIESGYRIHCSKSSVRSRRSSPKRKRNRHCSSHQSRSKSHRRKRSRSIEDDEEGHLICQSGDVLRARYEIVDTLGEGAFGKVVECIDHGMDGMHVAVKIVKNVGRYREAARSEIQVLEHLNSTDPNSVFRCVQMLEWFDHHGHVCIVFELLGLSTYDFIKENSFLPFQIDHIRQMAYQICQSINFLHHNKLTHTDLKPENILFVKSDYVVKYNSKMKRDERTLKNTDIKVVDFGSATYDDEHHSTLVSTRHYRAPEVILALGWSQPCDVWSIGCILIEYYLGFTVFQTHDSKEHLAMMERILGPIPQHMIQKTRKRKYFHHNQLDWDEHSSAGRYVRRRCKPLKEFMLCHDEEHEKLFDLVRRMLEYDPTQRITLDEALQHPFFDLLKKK

As to `COc1cccc(-c2nc(NCc3cnc(C)cn3)c3ccccc3n2)c1`, the Potency in assay [1] is more than 11.4 µM; in assay [3], 0.398 µM (active); in assay [6], more than 46 µM; in [7], more than 46 µM; in [9], 2.51 µM (active). Moreover, the activity change, negative = inhibition in [2] is -17.2%; in assay [4] it was 20.9%. Also, the activity, negative = inhibition in assay [5] was -10.4%. For the same compound, the Potency entry in assay [8], in assay [10] and in assay [11] was “inactive” each time. Besides, in assay [12], the result was inactive.
With `c1ccc2c(NC3CC3)nc(-c3ccoc3)nc2c1`, the Potency in assay [1] is 3.8 µM (active); in assay [3], 0.316 µM (active); in [6], more than 46 µM; in assay [7] it was more than 46 µM; in [9] it was 3.98 µM (active). In addition, the figures for the activity change, negative = inhibition in [2] and in assay [4] were 14.4% and -16.4%, respectively. Further, the activity, negative = inhibition in [5] is -5.96%. The Potency result in assay [8], in assay [10] and in assay [11] was “inactive” throughout. The result in assay [12] was inactive.
Take `COc1ccc2[nH]cc(CCNc3nc(-c4ccccc4CN(C)C)nc4ccccc34)c2c1`: the Potency was more than 11.4 µM in assay [1], 25.1 µM (active) in assay [3], more than 46 µM in assay [6] and more than 46 µM in [7]. Moreover, the activity change, negative = inhibition in assay [2] is -0.774%; in [4], -26.8%. Further, the activity, negative = inhibition in assay [5] is 4.15%. Moreover, the Potency entry in [8], in [13], in [10] and in assay [11] was “inactive” in each case. Further, the call in [14] and in [12] was inactive.
With `CCNc1ncc2nc(-c3ccc(Cl)cc3)c(=O)n(Cc3cccs3)c2n1`, the Potency in assay [1] is more than 11.4 µM; in assay [6], more than 9.22 µM; in [7] it was more than 46 µM; in assay [15], 126 nM (active). Also, the Potency entry in [8], in assay [16] and in [11] was “inactive” in each case. In addition, the result in assay [12] was inactive.
As for `c1ccc(CNc2ncncc2-c2ccoc2)cc1`, the Potency is more than 11.4 µM in assay [1]; 5.01 µM (active) in assay [3]; more than 46 µM in assay [6]; more than 46 µM in assay [7]; 2 µM (active) in assay [9]. For the same compound, the activity change, negative = inhibition is 9.24% in assay [2] and 17% in assay [4]. Moreover, in assay [5], the activity, negative = inhibition was -8.66%. Also, the Potency entry in [8], in assay [13], in [10] and in assay [11] was “inactive” each time. The activation in assay [15] is 1.1%. In [12], the outcome was inactive.
Regarding `CC(=O)NCCNc1nc(-c2ccc3c(c2)OCO3)nc2ccccc12`, the Potency in [1] is more than 11.4 µM; in assay [3] it was 2.51 µM (active); in assay [6], more than 46 µM; in assay [7], more than 46 µM; in assay [9], 3.98 µM (active). In addition, the activity change, negative = inhibition in assay [2] is -7.08%; in [4] it was 5.61%. In addition, in assay [5], the activity, negative = inhibition is 4.37%. Further, the Potency entry in assay [8], in [13], in assay [10] and in assay [11] was “inactive” throughout. The result in assay [12] was inactive.
